# In PubChem BioAssay AID463173 (ICCB-Longwood Screening Facility, Harvard Medical School, 2010):
# Out of some 52,000 compounds screened, about 4,300 (8.3%) were called active. The list comes from a sample in which actives are over-represented; it also holds similar structures and randomly drawn compounds. Unmarked numbers belong to inactive results. No stated cut-off is given here; in the data, active means survival mostly below about 52% (no sharp cut-off); inactive means mostly above about 56%.
# System: DeltatarO mutant
# Test: growth inhibition of S. aureus wild type versus tarO mutant, primary screen, teichoic acid synthesis inhibitors, RN4220, OD600 (AID 463173)
# Conditions: OD600, 18 h, active compounds read low, screened at 18.75 µg/mL (by protocol)
row,SMILES,survival
1,O=C(NCCc1ccc(Cl)cc1)c1ccc2c(c1)N(Cc1c(F)cccc1Cl)C(=O)CS2,44% (active)
2,COc1ccc(Nc2ncnc3c2nc2n3CCCC2)cc1Cl,80%
3,Cc1ccc(OCC(=O)Nc2ccc3c(c2)sc(=O)n3C)cc1,110%
4,COc1cccc(Cn2nnc3c(=O)[nH]c(C4CCCN(C(=O)c5ccccc5Cl)C4)nc32)c1 (configuration not stated),80%
5,CCOc1ccc(Nc2ncnc3onc(-c4ccc(Cl)cc4)c23)cc1,38% (active)
6,COc1ccc(Cl)cc1NC(=O)CSc1nc2c([nH]c3ccccc32)c(=O)n1-c1ccccc1,81%
7,Cc1ccc(OC(C)C(=O)Nc2nonc2-c2ccc(Br)cc2)cc1C (configuration not stated),66%
8,Cc1ccc2[nH]c3c(=O)n(CC(=O)N(C)c4cc(Cl)ccc4C)ncc3c2c1,89%
9,CCC(=O)Nc1ccccc1-c1nc2ccccc2n(C(CC)C(=O)Nc2cccc(C(C)=O)c2)c1=O (configuration not stated),91%
10,COc1ccccc1OCC(=O)N(Cc1cccs1)C1CCS(=O)(=O)C1 (configuration not stated),53%
11,CC1CCC(NC(=O)c2ccc3c(c2)N(Cc2ccccc2F)C(=O)c2ccccc2S3(=O)=O)CC1 (configuration not stated),74%
12,CCOC(=O)N1CCC(NC(=O)c2cnn(-c3ccc(F)cc3F)c2C2CCN(C(=O)OC(C)(C)C)CC2)CC1,71%
13,Cc1ccc(-c2onc(C)c2C)cc1S(=O)(=O)NC1CCCCC1,77%
14,CCOC(=O)c1c(Nc2ccc(C)cc2)nnc(-c2ccccc2)c1-c1ccccc1,1% (active)
15,c1ccc(Nc2nc(-c3ccncc3)cs2)cc1,100%
16,CCN(c1cc(C)cc(C)c1)S(=O)(=O)c1nnc(NC(=O)C2CCCCC2)s1,105%
17,Cc1c(Cl)cccc1-c1ccc(CNCCSc2nnnn2-c2ccccc2)o1,62%
18,CC(NC(=O)c1cc(-c2ccc(Cl)cc2)on1)c1ccccc1 (configuration not stated),142%
19,Cc1ccc(Nc2c(-c3ccc(N(C)C)cc3)nc3ccccn23)cc1,131%
20,CCOc1ccccc1CNC(=O)c1[nH]c2ccccc2c1Sc1ccccc1,72%
21,Cc1cc(C)cc(OC(=O)c2cc(-c3ccc(Cl)cc3)on2)c1,94%
22,Clc1cccc(-n2cc(-c3ccccc3)c3c(NC4CCCC4)ncnc32)c1,78%
23,CCOC(=O)Cc1ccc(NC(=O)N2CCC(CN3CCCCCC3)CC2)cc1,80%

row,SMILES,survival
1,O=C(Nc1ccc(C(F)(F)F)cc1)c1cc(S(=O)(=O)N2CCCc3ccccc32)ccc1F,101%
2,Cc1ccc(NC(=O)CN(C)S(=O)(=O)c2cnc[nH]2)cc1,102%
3,Cc1oc(-c2ccc(Cl)cc2)nc1CN1CCC(C(=O)NCCCN2CCN(c3cccc(Cl)c3)CC2)CC1,42% (active)
4,COc1ccc(NC(=O)CSc2nc(-c3ccco3)cc(C(F)(F)F)n2)c(OC)c1,56%
5,COc1cccc2c1Oc1nc(-c3ccccc3)nc(SCC(=O)Nc3ccccc3)c1C2,81%
6,Cc1ccsc1CN(Cc1ccco1)C(=O)c1ccc(Cl)cc1,34% (active)
7,O=S(=O)(NCCc1csc2nc(-c3ccccc3)nn12)c1cccs1,72%
8,COc1ccc(OCCn2cc(C(=O)c3ccco3)c3ccccc32)cc1,56%
9,O=C(Nc1cc(-c2nc3ccccc3s2)ccc1Cl)c1cc2ccccc2o1,105%
10,O=c1c2sc3ccccc3c2n(Cc2ccc(F)cc2)c(=O)n1Cc1ccccc1,137%
11,CCCCN(C)C(=O)C1CCCN(c2ncnc3onc(C)c23)C1 (configuration not stated),113%
12,COC(=O)c1ccccc1NC(=O)c1cc2c(s1)-c1ccccc1OC2,39% (active)
13,COc1ccc(OCC(=O)NC(Cc2c[nH]c3ccccc23)C(=O)O)cc1 (configuration not stated),60%
14,O=C(CSc1ccccc1)N1CCc2c([nH]c3ccccc23)C1c1ccc(Cl)cc1 (configuration not stated),52% (active)
15,Cc1ccn2c(Nc3ccccc3C)c(-c3ccc(N4CCOCC4)cc3)nc2c1,89%
16,C#CCSc1nc(-c2ccccc2)cc(-c2ccccc2)c1C#N,40% (active)
17,CC(C)(C)c1ccc(OCC(=O)N2CCC(c3nc4ccccc4s3)CC2)cc1,84%
18,Cc1ccc(C)c(NC(=O)CC2NCCNC2=O)c1 (configuration not stated),79%
19,COc1ccc(CNC(=O)CCc2nc(-c3ccc(OC)cc3)no2)cc1,96%
20,Cc1ccc2occ(CC(=O)Nc3ccc(S(=O)(=O)N4CCCC(C)C4)cc3)c2c1 (configuration not stated),58%
21,CCCc1nn2c(=O)cc(COC(=O)c3cccc(NC(=O)CCc4ccccc4)c3)nc2s1,131%
22,CC(C)NS(=O)(=O)c1ccc2nc(NC(=O)c3cncc(Br)c3)sc2c1,87%
23,O=C(NCCCN1CCN(c2cccc(Cl)c2)CC1)c1cnn(-c2ccc(F)cc2)c1-n1cccc1,32% (active)

row,SMILES,survival
1,CCOc1cc(C(=O)Nc2ccncc2)cc(OCC)c1OCC,94%
2,COc1ccc(N(C)C(=O)c2nn(-c3ccc(C)cc3)c(=O)n(C)c2=O)c(OC)c1,82%
3,Cc1ccc(-c2nc(C)c(CCNS(=O)(=O)c3ccc(F)c(C(F)(F)F)c3)s2)cc1,-4% (active)
4,COCCNC(=O)c1cnc2sc(N3CCC(C)CC3)nn2c1=O,86%
5,CC1(C)CC(=O)C2=C(C1)OC(N)=C(C#N)C2c1ccc2c(c1Cl)OCO2 (configuration not stated),97%
6,CCOc1ccc(NC(=O)CCc2c(C)nc3cc(-c4ccccc4OC)nn3c2C)cc1,53% (active)
7,CCOC(=O)c1cc2c(=O)n3ccccc3nc2n(C(C)C)c1=NC(=O)c1cc2ccccc2o1,25% (active)
8,O=C(CSc1c2c(nc3cc(Cl)ccc13)CCCC2)N1CCN(c2ccccc2F)CC1,50%
9,O=C(NC1CCCCC1)c1ccc(Cn2c(SCc3ccccc3F)nc3cccnc32)cc1,80%
10,C=CCc1c(C)nc2nc(SCC(=O)Nc3ccc(C)c(C)c3)nn2c1C,75%
11,COc1ccc(OC)c(NC(=O)CSC2=Nc3ccccc3C3=NC(CC(=O)NCc4ccc5c(c4)OCO5)C(=O)N23)c1 (configuration not stated),80%
12,COc1ccc(CNC(=O)C(=O)NCC(c2ccco2)S(=O)(=O)c2ccc(C)cc2)cc1 (configuration not stated),124%
13,Cc1ccccc1CNC(=O)C(=O)NCC(c1ccc2c(c1)OCO2)N1CCOCC1 (configuration not stated),87%
14,CCCCNc1ccc(-c2nc(-c3ccccc3)no2)cc1[N+](=O)[O-],72%
15,COc1ccccc1N1CCN(C(c2ccccc2)c2nnc(-c3ccccc3Cl)o2)CC1 (configuration not stated),32% (active)
16,CCCSc1ncc(Cl)c(C(=O)N2CCN(c3ccc(OC)cc3)CC2)n1,49%
17,COC(=O)c1ccccc1N(C)S(=O)(=O)c1cc2c3c(c1)CC(=O)N3CCC2,78%
18,Cc1ccc(C)c(N2CCN(CCCNC(=O)c3cnn(-c4cccc(Cl)c4)c3C3CCN(C(=O)OC(C)(C)C)CC3)CC2)c1,52% (active)
19,CCc1ccc(C(=O)CC2(O)C(=O)N(Cc3ccc(C)cc3)c3ccccc32)cc1 (configuration not stated),57%
20,COc1cc(C2CC(=O)c3c([nH]c(C(=O)OCC4CCCCC4)c3C)C2)cc(OC)c1OC (configuration not stated),82%
21,COc1ccc(CSc2nc3ccncc3n2CC(=O)Nc2cc(C)cc(C)c2)cc1,60% (active)
22,COC(=O)c1ccccc1NC(=O)CSc1nc2sc3c(c2c(=O)[nH]1)CCCC3,61%
23,O=C(Cc1ccccc1)N(Cc1cccnc1)c1nc2ccc(Cl)cc2s1,72%

row,SMILES,survival
1,CCOC(=O)c1ccccc1NC(=O)c1sc2nc3n(c(=O)c2c1C)CCCCC3,37% (active)
2,Cc1ccc(C)n1-c1nnc(N2CCCC(C(=O)NCc3ccc(F)cc3)C2)s1 (configuration not stated),93%
3,CNC(=O)C1CCC(Cn2c(=O)[nH]c3ccsc3c2=O)CC1 (configuration not stated),99%
4,CCCCNc1nc2c(c(=O)n(Cc3ccc(Cl)c(Cl)c3)c(=O)n2C)n1C,-10% (active)
5,Cc1ccc([N+](=O)[O-])c(Oc2ncnc3c2oc2ccccc23)c1,101%
6,CCCNC(=O)CN1C(=O)COc2ccc(S(=O)(=O)N3CCC(C)CC3)cc21,121%
7,O=C(CSc1nc2ccccc2nc1Cc1ccccc1F)Nc1cccc(C(F)(F)F)c1,35% (active)
8,C=C(C)Cn1c(SCC(=O)Nc2ccccc2C)nc2sc3c(c2c1=O)CCCC3,126%
9,COc1cc2nc(NCCc3cccc(C)c3)n3nc(-c4ccccc4)nc3c2cc1OC,59%
10,Cc1cccc(N(CC(=O)NCCSc2ccc(Cl)cc2)S(C)(=O)=O)c1C,38% (active)
11,O=C(COc1ccccc1)Nc1ccc(S(=O)(=O)N(Cc2ccccc2)c2ccccc2)cc1,61%
12,O=C(CSc1nc2c([nH]c3ccccc32)c(=O)n1-c1ccccc1)N1CCc2ccccc21,101%
13,Cc1cccc(C)c1Nc1c(-c2ccccn2)nc2c(C)cccn12,51%
14,Cc1cccc(NC(=O)CSc2nc3ccc(NC(=O)c4ccco4)cc3s2)c1,66%
15,O=C(CCNS(=O)(=O)c1cccc2nsnc12)Nc1ccc(F)cc1,56%
16,O=C(NCCc1ccccc1)C(=O)NCC(c1cccnc1)N1CCN(c2ccccc2)CC1 (configuration not stated),51%
17,CCn1c(C(=O)NCc2ccccc2Br)cc2oc3ccccc3c21,48%
18,Cc1cc(C)c(NC(=O)Cn2c(=O)n(Cc3ccc(C(=O)NCc4ccco4)cc3)c(=O)c3sccc32)c(C)c1,173%
19,CCC(C)NC(=O)C1CCN(C(=O)c2ccc(-n3ccc4ccccc43)s2)CC1 (configuration not stated),81%
20,O=C(CSc1nnc(-c2ccccc2F)o1)Nc1cccc(C(F)(F)F)c1,54%
21,CCOc1ccc(-c2nonc2NC(=O)c2ccc(C)cc2)cc1OCC,100%
22,CCOC(=O)c1oc2c(c1C)/C(=N/OC(=O)c1ccccc1Cl)CCC2,69%
23,COc1cccc(N2CCN(C(=O)c3cc4c(=O)n(Cc5cccnc5)ccc4nc3C)CC2)c1,102%
